Measured values reported in PubChem BioAssay AID1347426 (Functional Genomics Laboratory (NCATS/FGL), 2020).
Out of some 31,000 sequences screened, about 1,400 (4.5%) were called active.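 How the source made its calls: active means median seed-adjusted z-score above 1 or below -1; inactive means the rest.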 Shown is part of a subset that was picked to be rich in actives.

Test: Novel Modifiers of Survival Motor Neuron (SMN) Protein: Gene Identification via Genome-wide siRNA Screen;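 further: luminescence tracks full-length SMN protein made from the SMN2 reporter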
Settings: HEK293T SMN2-luciferase reporter, siRNA knockdown, 72 h; actives lie on both sides
Summary of the method: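 HEK293T cells stably expressing an SMN2 splicing/cDNA-luciferase reporter were reverse-transfected with a druggable-genome siRNA library and read by luminescence at 72 hours; hits defined by MAD score above 1.0 or below -1.0.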

| Sequence | median seed-adjusted z-score |
| --- | --- |
| GCAGCAUGAGAAUGUCAAATT against GPD1 | 0.558 (inactive) |
| GGCUUGAUGCUGGUACUUUTT against HACL1 | -0.0664 (inactive) |
| UCACGUCACUACUUAAAAATT against ZNF644 | 0.389 (inactive) |
| CUAUGGGUAUGACUACUUUTT against BPHL | -0.161 (inactive) |
| AGCCGUGGAUGGUAGAUCUTT against ZNF2 | -0.119 (inactive) |
| CCCUGUUAGUAACGGCAAATT against OBFC2B | -0.061 (inactive) |
| GACAUAUAAUGACAUAGAUTT against TRAK1 | 0.298 (inactive) |
| GGAGUACCAUAGAUACAGATT against PPIG | -0.0192 (inactive) |
| GAGAGAUCAUUGCAAAGCATT against HNRNPM | 0.499 (inactive) |
| GGACAACUAUGGUAAGAAATT against TCF7L1 | -0.251 (inactive) |
| CCAACGAACAUGUACAACATT against CACNA2D3 | 0.198 (inactive) |
| GGUGUUUGAUAUUCGAAUUTT against USP40 | 0.00437 (inactive) |
| GCUAUUGAAAGUACACCUATT against NARG1 | -1.02 (active) |
| GAGGGUCUCUUCUUAAGUATT against CAD | 2.37 (active) |
| GGAGGACGGCUUCUACGAATT against KCNJ9 | -0.0832 (inactive) |
| AGAUAAAGCGAUCUAAACUTT against ASCC3 | -0.192 (inactive) |
| CGUGCGGACAAUAAGCAAATT against MYO1C | 0.566 (inactive) |
| GGUUCUUCCCGUUGUCUUUTT against TOMM22 | 0.486 (inactive) |
| GGUAAUAAAUGGGUUGGAATT against PTGR2 | 0.14 (inactive) |
| GAAUAAAAACGACCUCUUUTT against LZTR1 | 0.293 (inactive) |
| GGAUUAUUUCUGGUUCCUATT against ATP8A2 | 0 (inactive) |
| GGAAUGCACCCAGAUCAAATT against TFAP2D | 0 (inactive) |

| Sequence | median seed-adjusted z-score |
| --- | --- |
| UCAACUGACUCAUACCUGUTT against KCNMB1 | -0.465 (inactive) |
| AAAUGUAACCUUUUGCUUUTT against DAD1 | -0.45 (inactive) |
| GCAACGUGGACAUUGGUGATT against SOX10 | -0.255 (inactive) |
| CCAAACGAUUUAUACCUAATT against IPMK | -0.00138 (inactive) |
| GAAUGGAUUCUGACCUUAUTT against MTO1 | -0.0252 (inactive) |
| GCAUGGAUGCUUCUAGACATT against AKAP9 | -1.22 (active) |
| GCCGUUUAAUACCCGAUGATT against RNF125 | 0.204 (inactive) |
| CCCUAAAGUUAAUCACCCATT against NUCB2 | 0.45 (inactive) |
| CGAGAAAUUGCACAACCGATT against NACC1 | 1.59 (active) |
| CUACCAAUAUGAUAGGUUATT against DDX17 | 0.231 (inactive) |
| CCCUGAUCCUAUAGCUAUUTT against ART4 | -0.0808 (inactive) |
| GCUGAGCUCAGUAACCACATT against LCAT | 0.526 (inactive) |
| AGUCCUCUAUCAACCUCUUTT against RXFP3 | -0.0651 (inactive) |
| GCAUACAUAUGGUAUAGCATT against DDX20 | -0.0137 (inactive) |
| GAGUUGAAAAUGACAAUGATT against CLSTN1 | 0.0811 (inactive) |
| CAGUGUCCCUAUGAAGGGATT against SRMS | -1.58 (active) |
| CGUCUUCCUUGUGCGCCUATT against COL20A1 | -0.0033 (inactive) |
| AAAUCUCAAUGGUCGCUAUTT against FCN3 | -0.112 (inactive) |
| CCACCUUCCUUAUCGACAUTT against FZD8 | -0.177 (inactive) |
| GCCCAAUACUUGCAAGUGATT against KCNA2 | -1.03 (active) |
| CGACAUAACUAUGUUCGGATT against ETF1 | -1.12 (active) |
| GGACUUGCUGGAAAGCACATT against NCALD | 0 (inactive) |

| Sequence | median seed-adjusted z-score |
| --- | --- |
| GCAACAGUAUUUCGGUAUATT against CHEK1 | -5.1 (active) |
| CCAUCAUCCCUAAGCGAAUTT against REXO1 | -0.748 (inactive) |
| CCCUUUUACUAUUCAGCGATT against PPP4R2 | 0.211 (inactive) |
| GGGAGAUCCUAGAACAAGATT against TAOK1 | -0.0533 (inactive) |
| CCACGUAACUAUCAUAAGATT against TLL1 | 0.396 (inactive) |
| CGACCCAGACAAUAGACUATT against CCNT1 | -0.72 (inactive) |
| CGAAGUUCAAGUAUAGGUATT against RAG1 | -1.35 (active) |
| CCAACUAUCAGUGACCGUATT against CYP17A1 | -1.39 (active) |
| GCACUCGAGUAAUUAGCAATT against DOCK10 | -0.201 (inactive) |
| GGAUCUGACAGUUCCAGAATT against CLDN20 | -0.00173 (inactive) |
| CAGGCUUUGUUAGACGUAATT against ZNF157 | 0.137 (inactive) |
| GCAACUCCAAUGUCAGUGATT against TAF9B | -0.0247 (inactive) |
| GCAGUUGAAUUAUCACAGUTT against UQCRFS1 | -1.28 (active) |
| GGCCUAUAAUGAAUACCCUTT against GLRA1 | 0 (inactive) |
| GGCUUAGGAUGGAGACCUATT against TGDS | -0.196 (inactive) |
| GAAACUUCCUAAGUCGAAATT against FAM57A | 0.0434 (inactive) |
| CGGUUCCUUUAUUACCAAATT against TNFRSF21 | 0.225 (inactive) |
| GCAUCACCAUCCUUCCGCATT against BACE1 | -0.537 (inactive) |
| CGGGCAUUCUUAUUAGUCATT against SLC2A2 | -0.498 (inactive) |
| UGCUGACCCUAAUCCCUUATT against ETV2 | 0 (inactive) |
| CAGCCUUCAUGAGAUGUUATT against AMPD3 | -0.0865 (inactive) |
| GAACAUCUCUUGUGGUAUUTT against SLC22A16 | 0.0878 (inactive) |

| Sequence | median seed-adjusted z-score |
| --- | --- |
| GCGUGUAAAUUCUACUGCATT against RB1 | 0.49 (inactive) |
| GGACUUACACUCUUAGGAATT against MAOB | 0 (inactive) |
| GGCUCAAGGGCUUUGCUGATT against ADSSL1 | 0.0976 (inactive) |
| GAGAUGAACGUGUAAAGAATT against CIR | -0.197 (inactive) |
| GCUUUAUAAGUGUAGCGAATT against ZNF749 | 0.911 (inactive) |
| GGACAACAUUUGACACCAATT against APOBEC2 | 0.232 (inactive) |
| CCGCAUAGCUCAUAGGAUATT against SMARCA2 | -0.458 (inactive) |
| GGAUUGAGCGCAUCAAGGUTT against GNG7 | -0.205 (inactive) |
| GUACAGGGAGCAGAUCAAATT against HRAS | -0.85 (inactive) |
| GCCGGUAUGUGAAGGAGAATT against CLK3 | -1.11 (active) |
| GAAGGGAAAUGAGUACCGATT against TRIM68 | -0.628 (inactive) |
| UCAAUACUGUGGGUUCUUATT against FBLN2 | 0.176 (inactive) |
| GCUCAGAAGCAGUAAUGCATT against PQBP1 | -1.12 (active) |
| GGAAGUGCCCAGUGACUUATT against SLPI | 0.274 (inactive) |
| CCACCGACGACAAUCUGUATT against ATP4A | 0 (inactive) |
| CAGUUGAUUUAAGAGGUAATT against PRPF4B | -2.29 (active) |
| CGAUAUCUUCACCACAUUATT against KCNJ6 | -1.6 (active) |
| CACCCUGCAGGUUCCCAUATT against HSD17B14 | 0.386 (inactive) |
| UGAAGAACCUGGACGCCAATT against CCL24 | 0 (inactive) |
| CAAAGUGGAUUCAAAGAUUTT against PRKCH | 0.761 (inactive) |
| CGGCUUUUAUGGACGAGUUTT against STX3 | 0.686 (inactive) |
| GGUUUUUGCUGGACAAACATT against PPP2R3C | 0.295 (inactive) |

| Sequence | median seed-adjusted z-score |
| --- | --- |
| GGCUAAUCGUGAACCGGAATT against DOCK8 | 0.243 (inactive) |
| CGAUCGAGUGGAUGAAGAATT against MMP24 | -1.28 (active) |
| GCUUUCGUCAAGUCAAAGATT against TIRAP | -0.431 (inactive) |
| GGAGAAUGGUUCGACUGUUTT against CKAP5 | -1.87 (active) |
| UAAAAUCUAGGGAUCCAAUTT against POLR2K | -3.72 (active) |
| CCUCAUUUGUCUACACCAUTT against RAD51L1 | 0 (inactive) |
| GAAGAGUUACUACAGUAAATT against MYT1 | -0.292 (inactive) |
| CCAUUAUUGCUGCCCGGAATT against PGM5 | -0.0543 (inactive) |
| UUGAUAAGGUUAAACCACATT against CSTA | -0.351 (inactive) |
| GGACUCUACCUGACAGAAATT against CAPN13 | 0.208 (inactive) |
| ACAGUGUAUUCAAACAGUATT against NGF | -0.325 (inactive) |
| UGCUCUACAUCAACCCUGATT against FSHR | -0.462 (inactive) |
| GCACCUAUAUUUACUACUUTT against TTC3 | -1.17 (active) |
| GUGGUUUCUUGAUCUGAAATT against HSDL2 | -0.0717 (inactive) |
| GCAGCUGAGUUCUACAAGATT against RAG1 | -1.35 (active) |
| GCACAAGCAUUGGAAAUAATT against MAP4 | 1.67 (active) |
| CCUGCUUACCUGAUCAAAATT against SLC25A34 | -0.256 (inactive) |
| GAACCUGGAUCACAUAAUATT against DFFB | 0.242 (inactive) |
| AGCCCAAGGUGGAACAAUCTT against CREM | -2.37 (active) |
| GACCCACUCUUGAAAGACATT against ZNF304 | -0.44 (inactive) |
| GACUUUGACAAAGCGAUUATT against SPTAN1 | -0.233 (inactive) |
